Data on 14 compounds can be found in PubChem BioAssay (NCATS).

Assay [1] is described as follows: qHTS Assay for Identifying Gametocytocidal Compounds (AID 743244). Also: potency is read from the fitted curve at half-maximal effect.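 As to max response: % is scaled to controls: 0 for no effect and ±100 for the full control effect; actives lower the fluorescent signal which means gametocytes are killed.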 Conditions: P. falciparum 3D7 stage III-V gametocytes, alamarBlue, 72 h; max response: stronger effect = lower value. The gist of the method:
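Viability read-out was resazurin reduction (alamarBlue, 24 h) measured at Ex 525/Em 598 nm. Beforehand, late-stage (III-V) 3D7 P. falciparum gametocytes at 20,000 cells/well were incubated with compound 72 h at 37C under 5% CO2.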
(In general: In qHTS, concentration-response curves come from the screen itself.)

The conditions of assay [2]: Ebola virus entry assay, green fluorescence channel.
Assay [3] can be described thus: qHTS assay for small molecule agonists of the antioxidant response element (ARE) signaling pathway measured by Nrf2-dependant transcriptional activity (AID 720636; active = well fitted curve in the direction sought with a large enough effect in the repeat runs; an effect the other way counts as inactive or inconclusive;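 also: HepG2 cells with an ARE-driven luciferase reporter; % of control where 0% means no effect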). Particulars: ARE-luc HepG2, Nrf2 luciferase reporter, 16 h; series mostly up to 92.4 µM. Put shortly:
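First, ARE-luc HepG2 cells attached for 6 hr at 37 C in 1% dialyzed FBS medium. Next, compound or DMSO was added and incubated 16 hr. Finally, ONE-Glo reagent was added and luminescence measured after 30 min.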

Assay [4] is described as follows: qHTS assay for small molecule antagonists of the retinoid-related orphan receptor gamma (ROR-gamma) signaling pathway - cell viability counter screen (AID 720652; active = well fitted curve in the direction sought with a large enough effect in the repeat runs; an effect the other way counts as inactive or inconclusive;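 also: compound exposure lasted 16 hr before ATP read; % is scaled to controls: 0 for no effect and ±100 for the full control effect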). Particulars: RORgamma reporter cell line viability counter screen; series mostly up to 92.2 µM. Put shortly: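 Cytotoxicity counter screen: intracellular ATP (CellTiter-Glo luminescence) measured in the doxycycline-induced CHO RORE-luciferase reporter line after 16 hr compound exposure at 37 C, 5% CO2.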

Assay [5] can be described thus: qHTS assay for small molecule agonists of the antioxidant response element (ARE) signaling pathway measured by Nrf2-dependant transcriptional activity - cell viability counter screen (AID 720653; active = well fitted curve in the direction sought with a large enough effect in the repeat runs; an effect the other way counts as inactive or inconclusive; also: % is scaled to controls: 0 for no effect and ±100 for the full control effect). Particulars: ARE-bla HepG2 viability, CellTiter-Glo ATP luminescence, 16 h; stronger effect = lower value. The gist of the method:
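ARE-bla HepG2 cells treated with compounds for 16 h at 37C; this counter screen measures viability as intracellular ATP by CellTiter-Glo luminescence after 30 min at room temperature.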

Assay [6] in a line: qHTS assay for cell viability of HEK293 cells (AID 743288). Also: % is scaled to controls: 0 for no effect and ±100 for the full control effect; nearly all actives have a fitted effect of over 50% in size. Particulars: ATP luminescence (CellTiter-Glo), 18 h, stronger effect = lower value. Put shortly:
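Steps: plate 2,000 parental HEK293 cells per well; incubate ≥5 h, 37 C; add compounds in DMSO; incubate 18 h, 37 C; add CellTiter-Glo; wait 30 min at room temperature; read luminescence.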

Assay [7] is described as follows: qHTS assay for cell viability of the p53RE-bla HCT-116 cell line (AID 743292). Also: % is scaled to controls: 0 for no effect and ±100 for the full control effect; nearly all actives have a fitted effect of over 55% in size. Particulars: p53RE-bla HCT-116 viability, ATP luminescence, 16 h; series mostly up to 95 µM. The gist of the method:
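Quantitative high-throughput format: compounds in DMSO were pinned onto p53RE-bla HCT-116 cells (4,000/well) and incubated 16 h at 37 C. Total intracellular ATP, read by CellTiter-Glo luminescence, reflects viable cell number.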

The conditions of assay [8]: Ebola virus entry assay, blue channel fluorescence.
For assay [9] the following is noted: Ebola virus entry assay, green fluorescence channel. The source holds these as a separate data set.
The nature of assay [10]: qHTS profiling of the MIPE4 collection as inhibitors of Plasmodium falciparum (3D7) proliferation (AID 743344; call rule not given here;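 also: scaled between DMSO vehicle wells and 0.29 µM artemisinin as full inhibition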). Particulars: P. falciparum 3D7 in erythrocytes, SYBR Green DNA fluorescence, 72 h; at 28.5 µM (top of the series) unless noted. Put shortly: (§1)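 Parasite DNA was quantified by SYBR Green I fluorescence (ex 485, em 535 nm) after overnight lysis in saponin/Triton buffer at room temperature. Cultures at 0.3% parasitemia and 2.5% hematocrit were first exposed to compound for 72 h at 37 C; signals were normalised to artemisinin (0.29 uM) and vehicle wells.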

A short description of assay [11]: qHTS profiling of the MIPE4 collection as inhibitors of Plasmodium falciparum (DD2) proliferation (AID 743345; call rule not given here). Particulars: P. falciparum Dd2 in erythrocytes, SYBR Green DNA, 72 h; at 28.5 µM (top of the series) unless noted. The gist of the method: as §1
Assay [12] can be described thus: qHTS profiling of the MIPE4 collection as inhibitors of Plasmodium falciparum (DD2) proliferation (Rep 2) (AID 743346; call rule not given here). Conditions: P. falciparum Dd2 in erythrocytes, SYBR Green DNA, 72 h; at 28.5 µM (top of the series) unless noted. Put shortly:
as §1

“And” between values parts separate entries of the source, which are not always exact repeats. Equal entries are not always repeated. Results filed as inconclusive are left out. For some assays here: Measured potencies and affinities stand elsewhere. The source made the active and inactive calls.
For efficacy in this document: 0% is about no effect.

Turning to `COC1CC(=C(c2cccs2)c2cccs2)C[N+](C)(C)C1` (centres undefined), the Potency in assay [1] is 8.91 µM (active). The efficacy in [2] is 18.8% (inactive).
As to `CC(C)c1c(CN(C)C(C)Cc2ccccc2)n(C)n(-c2ccccc2)c1=O` (centres undefined), in assay [1], the max response was 12.8% (inactive). Moreover, in assay [2], the efficacy was -15% (inactive).
On to `Oc1ccc(Cl)cc1`, for which the compound was classed as inactive in assay [3] and in assay [4]. Moreover, the results for the max response in [5] and in assay [6] were -5.13% (inactive) and -5.89% (inactive), respectively. In [7], the Potency result is “inactive”. For the same compound, the efficacy in [2] was -35.6% (inactive).
In the case of `NC(=O)CS(=O)C(c1ccccc1)c1ccccc1` (centres undefined), the max response in assay [1] is -2.53% (inactive). For the same compound, in assay [2], the efficacy is -20.1% (inactive).
With `CCN(CC)CCc1c[nH]c2ccccc12`, in assay [1], the max response is 14.8% (inactive). In addition, the efficacy in assay [2] was 21.6% (inactive).
With `CSCC[C@H](NC(=O)[C@H](Cc1ccc(OS(=O)(=O)O)cc1)NC(=O)[C@@H](N)CC(=O)O)C(=O)NCC(=O)N[C@@H](Cc1c[nH]c2ccccc12)C(=O)N[C@@H](CCSC)C(=O)N[C@@H](CC(=O)O)C(=O)N[C@@H](Cc1ccccc1)C(N)=O`, the result in [8] and in assay [9] was inactive.
`CC(C)OC(=O)OCOP(=O)(CO[C@H](C)Cn1cnc2c(N)ncnc21)OCOC(=O)OC(C)C`: the parasite growth, % of DMSO control in assay [10] came out at 292%. The parasite growth remaining, % of DMSO control (lower = more inhibition) in assay [11] is 79.8%. For the same compound, in assay [12], the parasite growth, % of control (lower = inhibition) came to 74.1%. Also, the efficacy in assay [2] was -18.7% (inactive).
For `CCCCCN(C)CCC(O)(P(=O)(O)O)P(=O)(O)O`, the outcome in assay [8] and in assay [9] was inactive.
For `Nc1ccc([As](=O)(O)O)cc1`, the compound was classed as inactive in [3]. Moreover, the max response in assay [5] was -9.13% (inactive); in assay [6], -4.94% (inactive). For the same compound, in [7], the Potency result was “inactive”. Also, in assay [2], the efficacy was -24.9% (inactive).
For `CCOC(=O)CC(SP(=S)(OC)OC)C(=O)OCC` (centres undefined), the compound was classed as inactive in assay [3] and in [4]. Further, the max response was 25% (inactive) and -5.73% (inactive) and -3.35% (inactive) in [5]; 7.01% (inactive) and -6.6% (inactive) in assay [1]; -11.8% (inactive) and -13% (inactive) and -16.1% (inactive) in assay [6]. For the same compound, the Potency entry in [7] was “inactive”. For the same compound, the efficacy in assay [2] was -13.3% (inactive).
For `CCCCCCC(=O)CCCCCC/C=C/C[C@@H](O)[C@H](O)[C@@](N)(CO)C(=O)O`, in assay [1], the max response was -3.38% (inactive) and -2.5% (inactive). Further, the efficacy in [2] was -11.6% (inactive).
On to `C[C@]12CC[C@@H]3c4ccc(OC(=O)N(CCCl)CCCl)cc4CC[C@H]3[C@@H]1CC[C@@H]2O`, for which, in [1], the max response was -1.39% (inactive). Further, the efficacy in [2] is -12.5% (inactive).
For `O=C(O)/C=C\C(=O)O`, in that order: 2.8% (inactive) and 12.7% (inactive).
In [10], `CN1C(=O)COc2c(C(=O)NC3CN4CCC3CC4)cc(Cl)cc21` (centres undefined) gave a parasite growth, % of DMSO control of 98.1%. Also, the parasite growth remaining, % of DMSO control (lower = more inhibition) in assay [11] is 78.2%. For the same compound, the parasite growth, % of control (lower = inhibition) in [12] was 95.9%. The efficacy in [2] was -18% (inactive).
